Bioassay records deposited in PubChem BioAssay by National Center for Advancing Translational Sciences (NCATS).
Only a selection was taken, and hits are over-represented in it overall.
Pf Dd2 inh = qHTS Primary assay for Inhibitors of Plasmodium falciparum Dd2 growth in vitro; AID 1347417, 2020; Potency, µM (titrated, usually from 28.9 µM), actives largely listed as inhibitors; 120,000 tested, 4.3% active; P. falciparum Dd2 growth, SYBR Green, 72 h; active = well fitted inhibition curve with a large enough effect; note: nearly all actives have a fitted effect of over 65% in size
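Infected erythrocytes (Dd2, 0.3% parasitemia, 2.5% hematocrit final) are added to compound in RPMI-1640/Albumax II medium, grown 72 h at 37C in low oxygen, then lysed with saponin/Triton-X containing SYBR Green and read by fluorescence.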
Numbers stand for hits; n = inactive; ! = repeats disagree; [ ] = remark or other dose.

SMILES	Pf Dd2 inh
O=C1CCN(S(=O)(=O)c2ccccc2)CCCN(Cc2ccc3cc[nH]c3c2)CCN1	5µM
COc1ccc(CN2CCCCCNC(=O)CC2c2ccccc2)cc1Cn1ccnc1 (stereo unspecified)	2µM
COCc1cc(C[C@@H]2CC[C@H](O)[C@@H](CN(C(=O)Nc3ccc(OC)cc3)C(=O)Nc3ccc(OC)cc3)O2)no1	n
COc1cccc(CC(=O)N[C@H](C)c2onc(-c3ccc(F)cc3)c2C(=O)O)c1	n
COc1ccc(Cn2c(C(=O)O)c(CNC3CCC(C)CC3)c3ccc(C)cc32)cc1 (stereo unspecified)	n
COc1ccc(-c2cn3c(n2)CO[C@@H](CNC(=O)c2ccccc2OC)C3)cc1	n
COC(=O)c1ccc(N2C[C@H]3OC(=O)N(Cc4ccccc4OC)[C@H]3C2)nc1	n
COc1ccc(C(=O)N2CCCCCCNC(=O)[C@@H]3C[C@@H](c4nc(C(C)C)no4)C[C@@H]32)c(OC)n1	n
COc1ccc(C(=O)NC2CCN(c3cn[nH]c(=O)c3)CC2)c(OC)n1	n
COCC(=O)N1CCCN(S(=O)(=O)c2ccccc2)CCC(=O)NCC1	n
COc1ccc(CC(=O)N2CCc3cc(OC)c(OC)cc3C2COc2ccc(OC)cc2)cc1 (stereo unspecified)	7.94µM
O=C(NCCC1=CCCCC1)c1ccc(N2CC3CC(C2)[C@H]2CCCC(=O)N2C3)nc1 (stereo partly specified)	n
NCC(=O)N1CCCC(N2CCN(c3cccc(C(F)(F)F)c3)CC2)C1 (stereo unspecified)	n
CC1=C[C@@H](CN(C)Cc2cccnc2)[C@H](C(C)C)C[C@H]1Cc1nnc(-c2ccc([N+](=O)[O-])cc2)o1	4.5µM
O=C(NCCN1CCCC1)C1Cn2cccc2C(=O)N1Cc1cccnc1 (stereo unspecified)	n
COC(=O)C1=C(C)N(Cc2ccccc2F)C(=O)CC1c1ccc(F)cc1F (stereo unspecified)	n
COc1ccc(CCNC(=O)c2c[nH]n3c(=O)c(Cc4ccccc4Cl)c(C)nc23)cc1OC	10µM
COC[C@@H]1[C@H](C(=O)Nc2cc(OC)ccc2OC)CCC(=O)N1C	n
COc1cc2c(cc1OC)C(COc1ccccc1OC)N(C(=O)c1ccc(S(=O)(=O)N(C)C)cc1)CC2 (stereo unspecified)	n
N#Cc1ccc(C(=O)NC2CCN(c3cc(-c4ccccc4)[nH]n3)CC2)cc1	n
N#Cc1cccc(CN2CCOC[C@H]2c2ncc(-c3ccc(F)cc3)[nH]2)c1	n
COc1cccc(CC(=O)N2CCCCCCNC(=O)[C@H]3CCC[C@H]32)c1	n
Cc1cn2nc(C(=O)N3CCC(NC(=O)Cc4ccc(Cl)cc4)CC3)cc2c(=O)[nH]1	2.5µM
O=C(NCCc1ccc(Cl)cc1)c1nc(-c2ccc(F)cc2)c2ccccn12	n
Cc1ccc(C(=O)N2CCCC3(CC(Cc4ccccc4)=NO3)C2)cc1 (stereo unspecified)	n
SMILES	Pf Dd2 inh
Cn1c(=O)c2c(nc(SCC(=O)Nc3ccc(OC(F)(F)F)cc3)n2Cc2cccc(C(F)(F)F)c2)n(C)c1=O	11.2µM
CCNC(=O)c1cccnc1OC1CCN(C(=O)c2ccnn2C)C1 (stereo unspecified)	n
O=C(c1ccc2ccccc2n1)N1C[C@@H](CO)[C@H](c2ccncc2)C1	n
COc1ccc(Cn2c(C(=O)O)c(CNCc3ccc(OC)cc3OC)c3ccc(C)cc32)cc1	6.3µM
COC[C@@H]1CN(C(=O)Cc2cccc(F)c2)C[C@H]1c1ccncc1	n
Cc1cc(C)cc(N2C(=O)CSC23C(=O)N(CC(=O)Nc2ccc(F)cc2F)c2ccccc23)c1 (stereo unspecified)	10µM
O=C(c1ccc(=O)[nH]c1)N1C[C@@H](CN2CCCC2)[C@@H](CO)C1	n
NCc1cccc(-c2ccccn2)c1	n
Cc1cc(C)c(NC(=O)CSc2nncn3c2cc2oc(C)cc23)c(C)c1	n[5.79 µM]
O=S(=O)(NC[C@H]1O[C@@H](CO)[C@@H](O)[C@H]1N1CCN(c2ccc(F)cc2)CC1)c1ccc(F)cc1	n
Cc1ncsc1CN1CCCCCCNC(=O)[C@@H]2C[C@@H](C(=O)N3CCc4ccccc4C3)C[C@@H]21	4.47µM
CN(Cc1cccnc1)c1nc2c(c(=O)[nH]1)CCN(Cc1ccc(Br)o1)CC2	n[5.79 µM]
Cc1ccnc(CC(C)N(C)C(=O)c2cc(-c3cnn(C)c3)nc3ccccc23)c1 (stereo unspecified)	n
O=C(NC1CCN(c2cc(-c3ccccc3)[nH]n2)CC1)c1ccc(F)c(Cl)c1	n
CCCCN1C(=O)c2ccccc2C(C(=O)Nc2nc(C)cs2)C12CCCC2 (stereo unspecified)	5.01µM
O=C(NCc1ccccc1)C1COC2(CCN(C(=O)c3ccco3)CC2)N1C(=O)c1ccco1 (stereo unspecified)	n
COc1cc(-c2nc3nc[nH]n3c2Nc2ccc(C(C)C)cc2)ccc1O	n
CCC(=O)Nc1cccc(C2OC(=O)N(Cc3ccc(C)cc3)C2C(=O)NCC2CC2)c1 (stereo unspecified)	n
CC(C)Oc1cccc2c1c(NC(=O)C1CC(=O)N(C)C1)nn2Cc1ccccc1 (stereo unspecified)	n
